# Laboratory results published in PubChem BioAssay (EPA / NIEHS).
# Several values for one entry are separate records, joined by “and”; a condition that tells them apart may be missing. Equal values may be shown once. Inconclusive results are not listed. The source holds several records for some structures; these can differ, active in one and inactive in another. Activity calls are given as the source filed them. The calls were made as follows: active = hit-call score of the fitted dose curve at least 0.9, where 1 is the maximum; inconclusive = response in the unintended direction; inactive = score below 0.9.
# Columns and labels:
# [1] = target: bovine Gamma-Aminobutyric Acid Type A Receptor BDZ, alpha 5 site (GABARa5), GABRA5 (gene 523515) (UniProt Q08E50); experiment: NVS_LGIC_bGABARa5: NovaScreen (NVS) Ligand-Gated Ion Channel Assay for bovine Gamma-Aminobutyric Acid Type A Receptor BDZ, alpha 5 site (GABARa5) (AID 2283323)
# Sequence of bovine Gamma-Aminobutyric Acid Type A Receptor BDZ, alpha 5 site (GABARa5), GABRA5 (gene 523515) (Q08E50 whole entry, looked up): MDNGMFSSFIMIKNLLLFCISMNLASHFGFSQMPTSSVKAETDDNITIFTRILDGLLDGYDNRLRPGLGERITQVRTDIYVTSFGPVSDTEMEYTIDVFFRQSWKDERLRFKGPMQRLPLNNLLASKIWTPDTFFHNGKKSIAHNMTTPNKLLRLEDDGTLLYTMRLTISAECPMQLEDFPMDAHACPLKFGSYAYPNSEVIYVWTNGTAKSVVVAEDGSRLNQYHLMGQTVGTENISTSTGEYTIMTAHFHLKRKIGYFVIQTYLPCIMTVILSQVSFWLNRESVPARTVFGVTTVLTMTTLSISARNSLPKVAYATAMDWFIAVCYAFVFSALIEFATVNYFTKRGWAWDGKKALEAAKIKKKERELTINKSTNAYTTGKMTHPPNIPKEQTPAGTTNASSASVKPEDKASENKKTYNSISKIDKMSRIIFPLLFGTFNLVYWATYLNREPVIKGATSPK
# How it was run: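 Radioligand competitive displacement binding on bovine hippocampal membranes, read 1 hr after dosing by filter-based scintillation counting. Primary screen at 25 uM in duplicate; actives (e.g. ≥30% inhibition) then run in concentration-response up to 50 uM.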
# [2] = target: rat Vasopressin 1 Receptor (V1), Avpr1a (gene 25107) (UniProt P30560); experiment: NVS_GPCR_rV1: NovaScreen (NVS) G Protein-Coupled Receptor Assay for rat Vasopressin 1 Receptor (V1) (AID 2283316)
# Sequence of rat Vasopressin 1 Receptor (V1), Avpr1a (gene 25107) (P30560 whole entry, looked up): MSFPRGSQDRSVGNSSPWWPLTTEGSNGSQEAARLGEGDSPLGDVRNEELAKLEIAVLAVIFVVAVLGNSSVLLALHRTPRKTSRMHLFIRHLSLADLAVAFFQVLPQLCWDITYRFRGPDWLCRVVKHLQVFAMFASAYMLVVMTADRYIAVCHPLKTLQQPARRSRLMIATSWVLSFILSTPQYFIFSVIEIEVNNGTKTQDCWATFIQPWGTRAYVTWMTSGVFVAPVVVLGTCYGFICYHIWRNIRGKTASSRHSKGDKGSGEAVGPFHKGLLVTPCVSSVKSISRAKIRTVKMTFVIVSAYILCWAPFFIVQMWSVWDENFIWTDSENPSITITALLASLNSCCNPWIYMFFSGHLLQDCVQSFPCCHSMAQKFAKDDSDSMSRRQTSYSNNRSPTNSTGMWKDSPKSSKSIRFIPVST
# How it was run: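 Radioligand binding on rat liver membranes, 1.5 h incubation, filter-based scintillation counting. Single 25 uM screen in duplicate; chemicals meeting threshold (e.g. 30% inhibition) run in concentration-response up to 50 uM.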
# [3] = target: rat Opioid Receptor, Non-selective Binding, Oprm1 (gene 25601) (UniProt P33535); experiment: NVS_GPCR_rOpiate_NonSelective: NovaScreen (NVS) G Protein-Coupled Receptor Assay for rat Opioid Receptor, Non-selective Binding (AID 2283318)
# Sequence of rat Opioid Receptor, Non-selective Binding, Oprm1 (gene 25601) (P33535 whole entry, looked up): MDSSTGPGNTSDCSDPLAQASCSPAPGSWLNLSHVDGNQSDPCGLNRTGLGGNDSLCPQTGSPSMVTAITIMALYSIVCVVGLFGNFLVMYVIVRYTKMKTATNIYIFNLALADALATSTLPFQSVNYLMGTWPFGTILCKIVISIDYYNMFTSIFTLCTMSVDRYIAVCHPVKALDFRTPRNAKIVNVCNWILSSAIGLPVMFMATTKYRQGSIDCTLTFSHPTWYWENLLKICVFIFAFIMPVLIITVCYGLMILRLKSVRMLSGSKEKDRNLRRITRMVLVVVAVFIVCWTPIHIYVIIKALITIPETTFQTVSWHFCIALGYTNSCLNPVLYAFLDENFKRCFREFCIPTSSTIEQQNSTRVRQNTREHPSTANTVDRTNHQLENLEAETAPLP
# How it was run: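 Rat forebrain membranes, cell-free radioligand binding with filter-based scintillation counting, read 1.5 h after dosing. Primary screen in duplicate at 25 uM; actives retested in concentration series. Loss of signal versus DMSO baseline scored.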
# [4] = target: Sodium channel protein type 1 subunit alpha (Rattus norvegicus) (UniProt P04774); experiment: NVS_IC_rNaCh_site2: NovaScreen (NVS) Ion Channel Assay for rat Sodium Channel, Site 2 (NaCh) (AID 2283322);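 also: hit means loss of radioligand binding signal relative to DMSO so AC50 marks displacement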
# How it was run: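 Membranes: rat forebrain. Format: competitive radioligand displacement, filter separation, scintillation readout, 1 h exposure. Primary screen in duplicate at 25 uM; actives retested in concentration series.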
# [5] = target: human Peripheral-type Benzodiazepine Receptor (PBR), TSPO (gene 706) (UniProt P30536); experiment: NVS_MP_hPBR: NovaScreen (NVS) Membrane Protein Assay for human Peripheral-type Benzodiazepine Receptor (PBR) (AID 2283331);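 also: hits reduce radioligand binding relative to DMSO baseline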
# Sequence of human Peripheral-type Benzodiazepine Receptor (PBR), TSPO (gene 706) (P30536 whole entry, looked up): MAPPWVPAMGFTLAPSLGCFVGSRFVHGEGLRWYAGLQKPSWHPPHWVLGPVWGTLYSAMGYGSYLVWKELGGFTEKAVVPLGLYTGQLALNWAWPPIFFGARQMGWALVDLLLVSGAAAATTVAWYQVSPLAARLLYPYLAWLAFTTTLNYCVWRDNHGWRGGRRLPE
# How it was run: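 Radioligand displacement on human colonic cell membranes, 1 h incubation; bound radioactivity by filtration and scintillation counting. Primary screen in duplicate at 25 uM single concentration, actives followed up in concentration series; loss of binding versus DMSO.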
# [6] = target: rat Peripheral-type Benzodiazepine Receptor (PBR), Tspo (gene 24230) (UniProt P16257); experiment: NVS_MP_rPBR: NovaScreen (NVS) Membrane Protein Assay for rat Peripheral-type Benzodiazepine Receptor (PBR) (AID 2283335)
# Sequence of rat Peripheral-type Benzodiazepine Receptor (PBR), Tspo (gene 24230) (P16257 whole entry, looked up): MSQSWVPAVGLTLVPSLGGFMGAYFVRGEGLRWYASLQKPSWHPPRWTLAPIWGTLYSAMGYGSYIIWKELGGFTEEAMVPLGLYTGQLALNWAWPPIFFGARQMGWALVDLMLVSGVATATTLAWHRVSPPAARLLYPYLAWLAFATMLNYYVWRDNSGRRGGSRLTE
# How it was run: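 Rat kidney membranes; radioligand binding with displacement, filter-based scintillation counting, 1 h incubation. Primary screen in duplicate at 25 uM, actives followed in concentration series; loss of binding vs DMSO.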
# [7] = target: rat Gamma-Aminobutyric Acid Type A Receptor, Non-Selective (GABAR-NonSelective), Gabra1 (gene 29705) (UniProt P62813); experiment: NVS_LGIC_rGABAR_NonSelective: NovaScreen (NVS) Ligand-Gated Ion Channel Assay for rat Gamma-Aminobutyric Acid Type A Receptor, Non-Selective (GABAR-NonSelective) (AID 2283326)
# Sequence of rat Gamma-Aminobutyric Acid Type A Receptor, Non-Selective (GABAR-NonSelective), Gabra1 (gene 29705) (P62813 whole entry, looked up): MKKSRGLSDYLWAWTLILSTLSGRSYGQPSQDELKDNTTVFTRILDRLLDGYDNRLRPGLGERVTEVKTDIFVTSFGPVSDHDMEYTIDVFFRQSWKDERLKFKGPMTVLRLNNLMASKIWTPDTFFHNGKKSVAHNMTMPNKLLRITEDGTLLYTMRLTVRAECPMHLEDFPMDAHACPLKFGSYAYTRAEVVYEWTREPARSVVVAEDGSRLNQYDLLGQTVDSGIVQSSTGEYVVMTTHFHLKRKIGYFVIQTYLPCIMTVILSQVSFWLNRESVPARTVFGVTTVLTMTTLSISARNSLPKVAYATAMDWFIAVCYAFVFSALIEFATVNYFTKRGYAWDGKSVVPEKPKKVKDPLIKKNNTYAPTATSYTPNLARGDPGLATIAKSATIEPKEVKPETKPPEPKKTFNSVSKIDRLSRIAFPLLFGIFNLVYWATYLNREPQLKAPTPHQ
# How it was run: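 Radioligand displacement on rat whole-brain extract, 1 h, filter scintillation readout; signal loss fitted versus DMSO. Primary screen in duplicate at 25 uM; hits (e.g. ≥30% inhibition) retested in concentration-response up to 50 uM.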
# [8] = target: bovine Gamma-Aminobutyric Acid Type A Receptor BDZ, alpha 1 site (GABARa1), GABRA1 (gene 780973) (UniProt P08219); experiment: NVS_LGIC_bGABARa1: NovaScreen (NVS) Ligand-Gated Ion Channel Assay for bovine Gamma-Aminobutyric Acid Type A Receptor BDZ, alpha 1 site (GABARa1) (AID 2283321)
# How it was run: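 Radioligand competition binding on bovine cortical membranes, 0.75 h, filter-based scintillation counting. Primary single concentration 25 uM in duplicate; actives rerun in concentration-response to 50 uM max. Loss of signal fitted versus DMSO.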
# [9] = target: Voltage-dependent N-type calcium channel subunit alpha-1B (Rattus norvegicus) (UniProt Q02294); experiment: NVS_IC_rCaChN: NovaScreen (NVS) Ion Channel Assay for rat Calcium Channel, Type N (CaChN) (AID 2283317)
# [10] = NVS_IC_rCaDHPRCh_L: NovaScreen (NVS) Ion Channel Assay for rat Calcium Channel, Type L, Dihydropyridine Site (CaDHPRCh_L) (AID 2283320)
# How it was run: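 Radioligand binding to dihydropyridine site on rat cortical membranes, filter-based scintillation counting, 1 h after dosing. Screened in duplicate at 25 uM; actives rerun in concentration-response up to 50 uM. Loss of signal versus DMSO baseline.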
# [11] = NVS_IC_rCaBTZCHL: NovaScreen (NVS) Ion Channel Assay for Calcium Channel, Type L, Benzothiazepine Site (CaBTZCHL) (AID 2283337)
# How it was run: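 Scintillation counting of filter-bound radioligand gave the read-out, with reduced binding versus DMSO scored as activity. Membranes came from rat cortex and were read 1.5 h after compound addition. Chemicals were screened first in duplicate at 25 uM.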
# [12] = target: rat Thyrotropin Releasing Hormone Receptor (TRH), Trhr (gene 25570) (UniProt Q01717); experiment: NVS_GPCR_rTRH: NovaScreen (NVS) G Protein-Coupled Receptor Assay for rat Thyrotropin Releasing Hormone Receptor (TRH) (AID 2283329);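 also: hit means lower bound tracer signal versus DMSO baseline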
# Sequence of rat Thyrotropin Releasing Hormone Receptor (TRH), Trhr (gene 25570) (Q01717 whole entry, looked up): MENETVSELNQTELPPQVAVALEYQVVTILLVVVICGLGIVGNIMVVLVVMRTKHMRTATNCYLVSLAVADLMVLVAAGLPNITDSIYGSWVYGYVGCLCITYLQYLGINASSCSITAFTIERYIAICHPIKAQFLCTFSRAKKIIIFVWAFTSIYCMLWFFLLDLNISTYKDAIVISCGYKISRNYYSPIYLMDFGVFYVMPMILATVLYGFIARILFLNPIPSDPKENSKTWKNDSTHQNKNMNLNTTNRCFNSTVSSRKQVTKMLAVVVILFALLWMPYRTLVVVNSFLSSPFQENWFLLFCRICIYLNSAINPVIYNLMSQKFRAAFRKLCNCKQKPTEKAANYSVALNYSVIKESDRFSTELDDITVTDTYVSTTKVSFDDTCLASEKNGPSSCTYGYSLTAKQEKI
# How it was run: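 Rat forebrain membrane prep, radioligand displacement, filter scintillation readout at 4 h. Single conc 25 uM, duplicate; actives retested as concentration series. DMSO = negative control/baseline.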
# [13] = target: rat Glutamate, AMPA Site (AMPA), Gria1 (gene 50592) (UniProt P19490); experiment: NVS_LGIC_rAMPA: NovaScreen (NVS) Ligand-Gated Ion Channel Assay for rat Glutamate, AMPA Site (AMPA) (AID 2283324)
# How it was run: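 Rat forebrain membranes; radioligand binding read 1 h after dosing by filtration and scintillation counting. Duplicate single-point screen at 25 uM, then concentration-response to 50 uM for threshold hits (e.g. 30% inhibition); loss of signal vs DMSO.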
# [14] = target: Voltage-gated inwardly rectifying potassium channel KCNH2 (Homo sapiens) (UniProt Q12809); experiment: NVS_IC_hKhERGCh: NovaScreen (NVS) Ion Channel Assay for human Potassium Channel ERG (KhERGCh) (AID 2283333)
# Sequence of Voltage-gated inwardly rectifying potassium channel KCNH2 (Homo sapiens) (Q12809 whole entry, looked up): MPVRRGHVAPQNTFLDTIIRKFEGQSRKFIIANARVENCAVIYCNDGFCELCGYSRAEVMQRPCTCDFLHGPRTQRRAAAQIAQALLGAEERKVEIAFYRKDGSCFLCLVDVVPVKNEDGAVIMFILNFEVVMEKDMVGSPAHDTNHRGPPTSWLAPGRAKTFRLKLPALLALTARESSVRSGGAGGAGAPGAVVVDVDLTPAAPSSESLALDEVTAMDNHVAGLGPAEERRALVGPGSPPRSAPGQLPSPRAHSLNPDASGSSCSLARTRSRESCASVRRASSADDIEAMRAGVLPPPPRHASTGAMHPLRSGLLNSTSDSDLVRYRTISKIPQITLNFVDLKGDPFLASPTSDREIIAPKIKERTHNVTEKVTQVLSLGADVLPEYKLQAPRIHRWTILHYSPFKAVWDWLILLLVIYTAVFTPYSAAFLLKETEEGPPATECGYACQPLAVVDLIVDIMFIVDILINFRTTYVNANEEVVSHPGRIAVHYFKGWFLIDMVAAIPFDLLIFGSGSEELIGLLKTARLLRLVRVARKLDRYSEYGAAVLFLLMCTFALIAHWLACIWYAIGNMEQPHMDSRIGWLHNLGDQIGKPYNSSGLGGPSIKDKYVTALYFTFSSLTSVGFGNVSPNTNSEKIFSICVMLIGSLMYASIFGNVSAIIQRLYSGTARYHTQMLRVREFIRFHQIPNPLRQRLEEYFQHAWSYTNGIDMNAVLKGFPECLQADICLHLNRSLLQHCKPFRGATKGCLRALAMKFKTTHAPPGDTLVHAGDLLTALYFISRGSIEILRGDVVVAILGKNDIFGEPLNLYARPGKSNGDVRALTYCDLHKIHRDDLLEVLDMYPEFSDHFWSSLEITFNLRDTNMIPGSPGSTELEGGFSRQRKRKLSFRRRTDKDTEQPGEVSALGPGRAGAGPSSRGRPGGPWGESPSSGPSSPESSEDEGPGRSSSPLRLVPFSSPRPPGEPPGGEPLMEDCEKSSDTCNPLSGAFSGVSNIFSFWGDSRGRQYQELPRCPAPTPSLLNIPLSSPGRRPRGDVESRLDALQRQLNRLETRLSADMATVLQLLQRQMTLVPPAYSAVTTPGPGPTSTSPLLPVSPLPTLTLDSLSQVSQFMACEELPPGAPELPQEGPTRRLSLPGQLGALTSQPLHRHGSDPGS
# How it was run: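 Cell-free radioligand competition binding on hERG protein extracted from CHO cells, read by filter-based scintillation counting 0.75 h after dosing. Primary screen at 25 uM in duplicate, actives followed in concentration series. Signal loss fitted versus DMSO.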
# [15] = target: human Androgen Receptor (AR), AR (gene 367) (UniProt P10275); experiment: NVS_NR_hAR: NovaScreen (NVS) Nuclear Receptor Binding Assay for human Androgen Receptor (AR) (AID 2283332)
# Sequence of human Androgen Receptor (AR), AR (gene 367) (P10275 whole entry, looked up): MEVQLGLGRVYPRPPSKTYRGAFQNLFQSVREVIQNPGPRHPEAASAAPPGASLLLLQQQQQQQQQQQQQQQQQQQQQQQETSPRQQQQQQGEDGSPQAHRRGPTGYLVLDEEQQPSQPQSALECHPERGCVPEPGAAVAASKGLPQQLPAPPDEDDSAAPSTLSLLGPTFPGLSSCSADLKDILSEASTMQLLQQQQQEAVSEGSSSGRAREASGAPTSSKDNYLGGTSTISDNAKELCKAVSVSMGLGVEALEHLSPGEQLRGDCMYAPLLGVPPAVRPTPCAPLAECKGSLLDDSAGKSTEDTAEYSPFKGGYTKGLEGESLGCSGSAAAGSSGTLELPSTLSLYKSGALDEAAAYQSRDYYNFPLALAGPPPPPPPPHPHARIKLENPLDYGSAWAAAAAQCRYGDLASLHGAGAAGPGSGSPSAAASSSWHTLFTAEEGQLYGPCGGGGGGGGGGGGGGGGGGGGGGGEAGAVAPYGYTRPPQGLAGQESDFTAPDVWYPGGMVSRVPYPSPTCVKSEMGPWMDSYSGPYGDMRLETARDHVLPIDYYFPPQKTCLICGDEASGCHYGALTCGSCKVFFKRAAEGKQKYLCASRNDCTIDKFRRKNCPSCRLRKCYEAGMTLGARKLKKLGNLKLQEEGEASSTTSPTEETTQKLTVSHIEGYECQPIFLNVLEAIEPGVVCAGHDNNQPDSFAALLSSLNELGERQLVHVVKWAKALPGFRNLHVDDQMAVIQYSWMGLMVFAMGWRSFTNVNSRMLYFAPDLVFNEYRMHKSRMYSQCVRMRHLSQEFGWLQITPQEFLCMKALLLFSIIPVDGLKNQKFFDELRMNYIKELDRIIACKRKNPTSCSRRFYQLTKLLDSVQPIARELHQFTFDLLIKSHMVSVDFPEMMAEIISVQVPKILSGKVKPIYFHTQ
# How it was run: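 LnCAP cell-free extract; radioligand displacement read by scintillation counting after 20 h. Primary screen single concentration 25 uM in duplicate, actives then run as concentration series; loss-of-signal fitted relative to DMSO baseline.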
smiles,measurement,setting,value
O=C(NC(=O)c1c(F)cccc1F)Nc1ccc(OC(F)(F)C(F)OC(F)(F)F)c(Cl)c1 (stereo not drawn),outcome,[1],inactive
Oc1cc(Cl)ccc1Oc1ccc(Cl)cc1Cl,AC50,[2],3.23 µM (active) and 12.1 µM (active)
same,outcome,[3],inactive
same,outcome,[4],inactive
same,outcome,[5],inactive
same,AC50,[6],5.64 µM (active) and 25.5 µM (active) and 9.13 µM (active)
same,outcome,[6],inactive
CCS(=O)(=O)c1cccnc1S(=O)(=O)NC(=O)Nc1nc(OC)cc(OC)n1,outcome,[7],inactive
[2H]C1([2H])[n+]2ccccc2-c2cccc[n+]2C1([2H])[2H],outcome,[8],inactive
COP(=O)(OC)OC=C(Cl)Cl,outcome,[9],inactive
same,outcome,[5],inactive
CC[C@H](C)[C@H]1O[C@]2(C=C[C@@H]1C)C[C@@H]1C[C@@H](C/C=C(\C)[C@@H](O[C@H]3C[C@H](OC)[C@@H](O[C@H]4C[C@H](OC)[C@@H](O)[C@H](C)O4)[C@H](C)O3)[C@@H](C)/C=C/C=C3\CO[C@@H]4[C@H](O)C(C)=C[C@@H](C(=O)O1)[C@]34O)O2 (tested in a mixture with another compound),AC50,[10],4.89 µM (active)
same,AC50,[1],8.26 µM (active)
same,AC50,[5],0.363 µM (active)
same,outcome,[6],inactive
same,AC50,[11],15.5 µM (active)
C#CCN1C(=O)COc2cc(F)c(N3C(=O)C4=C(CCCC4)C3=O)cc21,outcome,[12],inactive
Cc1cc(C)nc(NC(=O)NS(=O)(=O)c2ccccc2C(=O)OC2COC2)n1,outcome,[13],inactive
same,outcome,[14],inactive
CC1(C)C(C=C(Cl)Cl)C1C(=O)OC(C#N)c1ccc(F)c(Oc2ccccc2)c1 (stereo not drawn),outcome,[5],inactive
same,AC50,[6],10.8 µM (active)
CCOc1nc(NC)nc(NC(=O)NS(=O)(=O)c2ccccc2C(=O)OC)n1,outcome,[15],inactive
O=[N+]([O-])/N=C1\NCCN1Cc1ccc(Cl)nc1,outcome,[5],inactive
same,outcome,[6],inactive
CN1CSC(=S)N(C)C1,outcome,[12],inactive
COc1cc(OC)nc(NC(=O)NS(=O)(=O)c2cc(NC=O)ccc2C(=O)N(C)C)n1,outcome,[14],inactive
CCN(CC)C(=O)SCc1ccc(Cl)cc1,AC50,[5],22.2 µM (active)
same,AC50,[6],13.5 µM (active)
COP(=S)(OC)Oc1ccc(SC)c(C)c1,AC50,[5],17.4 µM (active)
same,AC50,[6],4.64 µM (active)
O=[N+]([O-])c1c(Cl)c(Cl)c(Cl)c(Cl)c1Cl,outcome,[12],inactive
same,outcome,[6],inactive
CCOCN(C(=O)CCl)c1c(C)cccc1CC,AC50,[5],1.88 µM (active)
same,AC50,[6],1.45 µM (active)
CCCN(CCC)c1c([N+](=O)[O-])cc(C(F)(F)F)cc1[N+](=O)[O-],outcome,[15],inactive
same,AC50,[6],16.5 µM (active)
CC(C)OC(=O)Nc1cccc(Cl)c1,AC50,[5],17.1 µM (active)
same,AC50,[6],4.63 µM (active)
